For experiment [1], the target named is Nuclear respiratory factor 1 (Homo sapiens) (UniProt Q16656). Nature of the experiment: ATG_NRF1_CIS: Attagene CIS-FACTORIAL HepG2 Assay for human Nuclear Respiratory Factor 1 (NRF1) Orphan Gene (AID 2282987). Particulars: HepG2 NRF1 cis-element reporter, Attagene multiplex; actives raise or lower the signal. The method, boiled down:
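Cells (HepG2, transient MRTU transfection) are exposed to compound for 24 h, then RNA isolated and reporter mRNA amplified and fluorescently labelled. Fragments are separated by capillary electrophoresis; signal change is fitted bidirectionally relative to DMSO.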

Experiment [2] is described as follows: ATG_NFI_CIS: Attagene CIS-FACTORIAL HepG2 Assay for human Nuclear Factor I (NFI) (AID 2282989). Particulars: HepG2 cis-regulatory reporter, NFI response element transcription; actives raise or lower the signal. The procedure, abridged:
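HepG2, transient MRTU, 24 h exposure; RNA→cDNA→PCR→FAM label→HpaI→CE fluorescence. Bidirectional fit, DMSO = baseline.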

For experiment [3], the target named is Myc proto-oncogene protein (Homo sapiens) (UniProt P01106). The experiment in a line: ATG_Myc_CIS: Attagene CIS-FACTORIAL HepG2 Assay for human Myelocytomatosis (Myc) Proto-Oncogene Transcription Factor (AID 2282990). The following applies: HepG2, Attagene cis-reporter transcription factor activity; actives raise or lower the signal. The procedure, abridged:
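After 24 h chemical treatment of HepG2 cells carrying multiplexed cis-regulated reporter constructs, reporter transcripts quantified by RT-PCR and capillary electrophoresis of fluorescent fragments. Gain or loss fitted against DMSO baseline.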

Experiment [4] in a line: ATG_NF_kB_CIS: Attagene CIS-FACTORIAL HepG2 Assay for human Nuclear Factor Kappa B (NF-kB) (AID 2282991). Particulars: HepG2 Attagene cis-factorial NF-kB reporter mRNA; actives raise or lower the signal. The procedure, abridged: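 Measures mRNA induction of an NF-kB-responsive cis-element reporter in HepG2 cells transfected with multiple reporter units, sampled 24 h post-dosing; quantified by fluorescence after RT-PCR and capillary electrophoresis, fitted for activation or inhibition against DMSO.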

The nature of experiment [5]: ATG_NRF2_ARE_CIS: Attagene CIS-FACTORIAL HepG2 Assay for human Nuclear Factor Erythroid 2 Related Factor 2 (NFR2) response to Antioxidant Response Elements (ARE) (AID 2282992). The following applies: HepG2 Attagene ARE/NRF2 reporter, transcription factor activity; actives raise or lower the signal. The procedure, abridged:
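Endogenous transcription factor activity read out as reporter transcript levels (RT-PCR plus capillary electrophoresis, fluorescence) in transiently transfected HepG2 cells. Measured at 24 h after dosing; gain or loss of signal fitted versus DMSO.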

The nature of experiment [6]: ATG_Oct_MLP_CIS: Attagene CIS-FACTORIAL HepG2 Assay for human Octamer-Binding Transcription Factor (Oct) (AID 2282993). The following applies: HepG2 Attagene cis-factorial Oct reporter, mRNA; actives raise or lower the signal. The method, boiled down:
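Multiplexed cis-reporter assay in human liver HepG2 cells, 24 h incubation. Reporter RNA amplified and labelled, then resolved by capillary electrophoresis; DMSO serves as negative control and baseline.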

The target in experiment [7] is Cellular tumor antigen p53 (Homo sapiens) (UniProt P04637). The experiment in a line: ATG_p53_CIS: Attagene CIS-FACTORIAL HepG2 Assay for human p53 Transcription Factor (AID 2282994). Particulars: HepG2 p53 cis-element reporter, Attagene mRNA; actives raise or lower the signal. The procedure, abridged:
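Endogenous p53 activity read in transiently transfected HepG2 from a cis-element-driven reporter transcript after 24 h exposure. RNA reverse-transcribed, PCR-amplified, fluorescently labelled and sized by capillary electrophoresis; gain or loss fitted against DMSO baseline.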

Experiment [8] deals with human Peroxisome Proliferator-activated Receptor alpha (PPARa), PPARA (gene 5465) (UniProt Q07869). Nature of the experiment: ATG_PPARa_TRANS: Attagene TRANS-FACTORIAL HepG2 Assay for human Peroxisome Proliferator-activated Receptor alpha (PPARa) (AID 2283001; active means hit-call score of the fitted dose curve at least 0.9, where 1 is the maximum). The method, boiled down:
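Transfected HepG2 cells treated with test chemical for 24 h. RNA isolated, reverse-transcribed with oligo(dT), PCR-amplified, FAM-labelled and HpaI-digested. Fragments sized by capillary electrophoresis; gain-of-signal fit relative to DMSO.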

In experiment [9] the target is Peroxisome proliferator-activated receptor gamma (Homo sapiens) (UniProt P37231). The experiment in a line: ATG_PPARg_TRANS: Attagene TRANS-FACTORIAL HepG2 Assay for human Peroxisome Proliferator-activated Receptor-gamma (PPARg) (AID 2283007; active means hit-call score of the fitted dose curve at least 0.9, where 1 is the maximum). The method, boiled down: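 Gain-of-signal endpoint relative to DMSO, derived from reporter mRNA levels quantified by RT-PCR and capillary electrophoresis. Cells were HepG2 transiently expressing a chimeric NR-Gal4 construct with GAL4-UAS reporters, exposed to chemicals for 24 h.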
Chain of Peroxisome proliferator-activated receptor gamma (Homo sapiens) (P37231 whole entry, looked up, the tested form may be a part): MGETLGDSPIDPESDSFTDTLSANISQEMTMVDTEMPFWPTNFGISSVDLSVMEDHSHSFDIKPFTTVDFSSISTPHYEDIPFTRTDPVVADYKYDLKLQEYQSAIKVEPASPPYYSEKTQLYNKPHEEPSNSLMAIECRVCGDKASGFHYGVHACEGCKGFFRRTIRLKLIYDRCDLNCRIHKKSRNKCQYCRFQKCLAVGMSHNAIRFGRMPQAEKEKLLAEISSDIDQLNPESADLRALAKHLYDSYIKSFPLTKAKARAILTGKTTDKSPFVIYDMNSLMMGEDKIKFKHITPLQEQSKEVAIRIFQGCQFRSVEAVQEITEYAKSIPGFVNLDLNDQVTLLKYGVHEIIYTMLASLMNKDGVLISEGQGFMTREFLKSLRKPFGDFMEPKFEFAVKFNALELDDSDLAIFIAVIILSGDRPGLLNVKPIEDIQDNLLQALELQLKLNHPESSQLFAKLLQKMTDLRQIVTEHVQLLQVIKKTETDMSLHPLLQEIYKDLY

The target of experiment [10] is Nuclear receptor subfamily 1 group I member 2 (Homo sapiens) (UniProt O75469). Nature of the experiment: ATG_PXR_TRANS: Attagene TRANS-FACTORIAL HepG2 Assay for human Pregnane X Receptor (PXR) (AID 2283008; active means hit-call score of the fitted dose curve at least 0.9, where 1 is the maximum). The method, boiled down:
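Transactivation by exogenous PXR–GAL4 fusion measured as reporter transcript induction after 24 h compound treatment of transfected human HepG2 cells. Read-out via RT-PCR and capillary electrophoresis of labelled fragments, fitted upward relative to DMSO.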

In experiment [11] the target is human Peroxisome Proliferator-activated Receptor delta (PPARd), PPARD (gene 5467) (UniProt Q03181). The experiment in a line: ATG_PPARd_TRANS: Attagene TRANS-FACTORIAL HepG2 Assay for human Peroxisome Proliferator-activated Receptor delta (PPARd) (AID 2283002; active means hit-call score of the fitted dose curve at least 0.9, where 1 is the maximum). The method, boiled down: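 Read-out is induced reporter mRNA, quantified by RT-PCR with fluorescent labelling and capillary electrophoresis after 24 h dosing. Cells are HepG2 transiently carrying multiple GAL4-UAS reporter units driven by exogenous NR-GAL4 chimeras; DMSO serves as baseline.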
Chain of human Peroxisome Proliferator-activated Receptor delta (PPARd), PPARD (gene 5467) (Q03181 whole entry, looked up, the tested form may be a part): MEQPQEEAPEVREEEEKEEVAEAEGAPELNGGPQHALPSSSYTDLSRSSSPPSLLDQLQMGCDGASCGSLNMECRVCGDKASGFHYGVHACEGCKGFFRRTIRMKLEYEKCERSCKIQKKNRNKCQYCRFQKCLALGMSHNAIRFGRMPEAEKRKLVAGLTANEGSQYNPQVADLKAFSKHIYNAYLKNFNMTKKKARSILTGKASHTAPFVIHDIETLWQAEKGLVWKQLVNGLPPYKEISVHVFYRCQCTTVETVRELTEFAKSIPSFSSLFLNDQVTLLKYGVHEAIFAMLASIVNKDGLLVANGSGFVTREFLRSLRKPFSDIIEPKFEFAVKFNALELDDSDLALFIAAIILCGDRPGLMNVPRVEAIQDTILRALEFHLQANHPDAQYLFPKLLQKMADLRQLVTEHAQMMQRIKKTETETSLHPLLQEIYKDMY

In experiment [12] the target is Retinoic acid receptor alpha (Homo sapiens) (UniProt P10276). The experiment in a line: ATG_RARa_TRANS: Attagene TRANS-FACTORIAL HepG2 Assay for human Retinoic Acid Receptor alpha (RARa) (AID 2283005; active means hit-call score of the fitted dose curve at least 0.9, where 1 is the maximum). The procedure, abridged: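 Reporter transcripts, measured by RT-PCR with fluorescent labeling and capillary electrophoresis after 24 h dosing, reflect activity of an exogenous human RARa–GAL4 fusion in transiently transfected HepG2. Fitted for increase relative to DMSO.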
Chain of Retinoic acid receptor alpha (Homo sapiens) (P10276 whole entry, looked up, the tested form may be a part): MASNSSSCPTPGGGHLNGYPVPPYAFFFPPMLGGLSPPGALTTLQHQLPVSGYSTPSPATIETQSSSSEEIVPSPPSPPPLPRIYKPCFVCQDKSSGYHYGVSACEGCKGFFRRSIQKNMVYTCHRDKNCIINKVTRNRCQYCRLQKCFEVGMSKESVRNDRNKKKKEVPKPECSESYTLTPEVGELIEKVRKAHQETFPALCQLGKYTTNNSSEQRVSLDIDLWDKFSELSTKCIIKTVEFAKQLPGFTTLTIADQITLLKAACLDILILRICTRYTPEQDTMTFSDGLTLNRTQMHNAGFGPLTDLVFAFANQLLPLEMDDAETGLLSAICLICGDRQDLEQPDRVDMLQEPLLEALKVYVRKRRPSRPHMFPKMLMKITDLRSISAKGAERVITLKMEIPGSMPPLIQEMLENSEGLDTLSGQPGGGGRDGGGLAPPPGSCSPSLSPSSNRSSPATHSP

Experiment [13] concerns the target human Retinoic Acid Receptor beta (RARb), RARB (gene 5915) (UniProt P10826). The experiment in a line: ATG_RARb_TRANS: Attagene TRANS-FACTORIAL HepG2 Assay for human Retinoic Acid Receptor beta (AID 2283004; active means hit-call score of the fitted dose curve at least 0.9, where 1 is the maximum). The method, boiled down: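 HepG2 cells transiently transfected with multiplexed GAL4-UAS reporter units expressing chimeric NR–Gal4 fusions; 24 h compound exposure. Reporter mRNA quantified by RT-PCR, 6-FAM labelling, HpaI digestion and capillary electrophoresis; gain-of-signal fitted against DMSO baseline.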

The nature of experiment [14]: BSK_3C_TissueFactor: BioMAP Diversity Plus: 3C Assay for Tissue Factor Biomarker Activity (AID 2282997). The following applies: BioMAP 3C HUVEC, tissue factor biomarker readout; actives raise or lower the signal. The procedure, abridged: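 Readout: Tissue Factor ELISA. Cells: human primary umbilical vein endothelium. Time: 24 h after dosing. Analysis: bidirectional fit, DMSO baseline.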

The nature of experiment [15]: BSK_3C_uPAR: BioMAP Diversity Plus: 3C Assay for Urokinase-type plasminogen activator receptor (uPAR) Biomarker Activity (AID 2282998). Particulars: BioMAP 3C HUVEC, uPAR biomarker ELISA; actives raise or lower the signal. The method, boiled down:
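Dose primary human umbilical vein endothelial cells, incubate 24 h, measure cell-surface uPAR by ELISA, then fit the signal in both directions against the DMSO negative control.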

Experiment [16] can be described thus: BSK_3C_VCAM1: BioMAP Diversity Plus: 3C Assay for Vascular cell adhesion molecule 1 (VCAM1) Biomarker Activity (AID 2282999). The following applies: BioMAP 3C HUVEC, VCAM1 ELISA, cytokine-stimulated; actives raise or lower the signal. The procedure, abridged: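 Activity fitted in both directions relative to DMSO, with ELISA measurement of the surface marker on primary HUVEC (3C) at 24 h post-treatment; parallel SRB staining (0.1% SRB, TCA-fixed, 560 nm) flagged overt cytotoxicity.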
In general terms: An ELISA detects its analyte on a solid surface through an enzyme-linked reagent.

A short description of experiment [17]: BSK_3C_Proliferation: Cell Proliferation Assessment in the BioMAP Diversity Plus: 3C Assay (AID 2283006).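 On AC50: potency may reflect either rise or fall in cell number versus DMSO.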 The following applies: primary human endothelial cells (HUVEC). The procedure, abridged:
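HUVEC, sub-confluent; 48 h chemical exposure; 10% TCA fix, 0.1% SRB stain, A560 total protein. Gain or loss of signal fitted both directions vs DMSO control.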

Experiment [18] in a line: BSK_4H_Eotaxin3: BioMAP Diversity Plus: 4H Assay for Eotaxin 3 Biomarker Activity (AID 2283000). Particulars: primary human endothelial cells (HUVEC); actives raise or lower the signal. The method, boiled down: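 HUVEC, 24 h post-dose, ELISA for Eotaxin-3/CCL26. Gain or loss of signal fitted bidirectionally vs DMSO baseline.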

Results filed as inconclusive are left out. The source made the active and inactive calls. How the source made its calls, unless noted: active means hit-call score of the fitted dose curve at least 0.9, where 1 is the maximum; inactive means score below 0.9.

Chain of Nuclear respiratory factor 1 (Homo sapiens) (Q16656 whole entry, looked up, the tested form may be a part): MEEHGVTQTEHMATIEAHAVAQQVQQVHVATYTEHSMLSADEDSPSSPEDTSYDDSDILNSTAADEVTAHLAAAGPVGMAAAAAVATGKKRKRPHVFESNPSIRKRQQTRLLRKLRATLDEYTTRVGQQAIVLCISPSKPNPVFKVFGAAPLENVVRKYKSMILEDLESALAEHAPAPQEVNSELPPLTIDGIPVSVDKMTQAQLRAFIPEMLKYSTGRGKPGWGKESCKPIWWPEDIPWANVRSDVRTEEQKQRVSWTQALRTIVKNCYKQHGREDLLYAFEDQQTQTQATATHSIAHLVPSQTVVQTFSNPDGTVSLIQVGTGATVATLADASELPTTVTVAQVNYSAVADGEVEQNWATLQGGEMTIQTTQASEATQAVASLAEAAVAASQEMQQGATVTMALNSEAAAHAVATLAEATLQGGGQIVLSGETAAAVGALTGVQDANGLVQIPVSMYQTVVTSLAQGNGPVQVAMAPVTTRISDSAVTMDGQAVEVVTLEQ
Chain of Cellular tumor antigen p53 (Homo sapiens) (P04637 whole entry, looked up): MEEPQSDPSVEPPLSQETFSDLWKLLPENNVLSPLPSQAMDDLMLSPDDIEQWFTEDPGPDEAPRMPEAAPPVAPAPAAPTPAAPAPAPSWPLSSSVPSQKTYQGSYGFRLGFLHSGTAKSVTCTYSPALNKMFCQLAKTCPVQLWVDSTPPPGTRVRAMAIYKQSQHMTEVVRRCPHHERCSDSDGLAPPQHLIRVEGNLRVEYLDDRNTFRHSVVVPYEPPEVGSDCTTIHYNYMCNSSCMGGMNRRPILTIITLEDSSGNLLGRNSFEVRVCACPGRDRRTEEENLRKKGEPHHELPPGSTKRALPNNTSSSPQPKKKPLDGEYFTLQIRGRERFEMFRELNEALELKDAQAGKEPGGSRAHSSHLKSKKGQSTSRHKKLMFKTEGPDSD
Chain of Myc proto-oncogene protein (Homo sapiens) (P01106 whole entry, looked up, the tested form may be a part): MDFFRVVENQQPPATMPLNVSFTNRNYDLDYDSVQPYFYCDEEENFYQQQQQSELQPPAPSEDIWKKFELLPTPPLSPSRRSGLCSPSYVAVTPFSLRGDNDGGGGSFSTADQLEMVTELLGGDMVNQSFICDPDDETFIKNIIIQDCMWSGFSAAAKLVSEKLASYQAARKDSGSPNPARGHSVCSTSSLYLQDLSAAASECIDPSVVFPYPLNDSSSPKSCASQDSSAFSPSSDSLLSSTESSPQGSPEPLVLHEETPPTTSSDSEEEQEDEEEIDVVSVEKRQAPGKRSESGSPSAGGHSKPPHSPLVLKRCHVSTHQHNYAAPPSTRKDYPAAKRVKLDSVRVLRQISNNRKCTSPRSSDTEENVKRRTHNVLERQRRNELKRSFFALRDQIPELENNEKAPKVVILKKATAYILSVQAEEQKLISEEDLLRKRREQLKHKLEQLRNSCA
Chain of Nuclear receptor subfamily 1 group I member 2 (Homo sapiens) (O75469 whole entry, looked up, the tested form may be a part): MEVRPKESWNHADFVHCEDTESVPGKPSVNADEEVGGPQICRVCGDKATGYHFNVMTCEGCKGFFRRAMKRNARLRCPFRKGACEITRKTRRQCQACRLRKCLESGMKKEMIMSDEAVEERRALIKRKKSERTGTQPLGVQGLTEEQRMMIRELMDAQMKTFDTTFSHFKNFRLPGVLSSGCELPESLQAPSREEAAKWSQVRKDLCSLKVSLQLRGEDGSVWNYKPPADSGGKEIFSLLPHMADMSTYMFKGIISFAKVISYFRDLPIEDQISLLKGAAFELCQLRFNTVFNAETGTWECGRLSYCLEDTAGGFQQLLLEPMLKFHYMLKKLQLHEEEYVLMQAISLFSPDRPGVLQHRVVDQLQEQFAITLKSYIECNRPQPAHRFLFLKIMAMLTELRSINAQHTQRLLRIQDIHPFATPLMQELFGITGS
Chain of human Peroxisome Proliferator-activated Receptor alpha (PPARa), PPARA (gene 5465) (Q07869 whole entry, looked up, the tested form may be a part): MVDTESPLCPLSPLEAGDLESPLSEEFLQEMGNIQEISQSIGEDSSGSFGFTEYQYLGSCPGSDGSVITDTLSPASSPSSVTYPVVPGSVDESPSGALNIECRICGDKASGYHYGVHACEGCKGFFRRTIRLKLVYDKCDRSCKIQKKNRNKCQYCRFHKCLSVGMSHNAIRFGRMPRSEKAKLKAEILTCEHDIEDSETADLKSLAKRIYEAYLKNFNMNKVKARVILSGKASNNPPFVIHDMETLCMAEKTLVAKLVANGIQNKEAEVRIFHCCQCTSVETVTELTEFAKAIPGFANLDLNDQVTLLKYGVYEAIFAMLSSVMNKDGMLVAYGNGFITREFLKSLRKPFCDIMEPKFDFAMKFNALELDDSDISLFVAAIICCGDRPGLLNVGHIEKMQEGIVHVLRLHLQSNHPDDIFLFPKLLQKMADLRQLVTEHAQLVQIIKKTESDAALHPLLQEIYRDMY
Chain of human Retinoic Acid Receptor beta (RARb), RARB (gene 5915) (P10826 whole entry, looked up, the tested form may be a part): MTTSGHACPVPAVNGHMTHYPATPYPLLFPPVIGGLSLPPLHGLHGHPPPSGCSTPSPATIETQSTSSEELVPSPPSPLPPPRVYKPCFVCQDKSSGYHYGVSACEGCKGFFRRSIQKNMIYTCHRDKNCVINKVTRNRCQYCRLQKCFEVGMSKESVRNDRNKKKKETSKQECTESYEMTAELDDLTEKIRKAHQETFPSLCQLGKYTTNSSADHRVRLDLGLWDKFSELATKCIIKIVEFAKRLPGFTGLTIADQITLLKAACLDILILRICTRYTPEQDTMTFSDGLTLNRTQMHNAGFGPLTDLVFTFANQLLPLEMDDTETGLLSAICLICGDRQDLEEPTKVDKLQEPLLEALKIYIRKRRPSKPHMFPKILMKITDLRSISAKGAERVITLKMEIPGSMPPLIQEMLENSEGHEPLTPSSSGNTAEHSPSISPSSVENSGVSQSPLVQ

Consider `O=C(c1ccccc1)C(Cl)Cl`, for which the AC50 (usually the concentration giving half of the maximal activity seen) in experiment [1] was 24.8 µM (active); in [2], 25.1 µM (active); in [4], 25.9 µM (active); in [6], 25.3 µM (active). Besides, the call in experiment [3], in experiment [5], in experiment [7], in experiment [8], in experiment [9] and in [10] was inactive.

As for `CCc1ccccc1C`, the outcome in [1], in experiment [2], in experiment [3], in experiment [4], in experiment [5] and in experiment [6] was inactive. Also, the outcome in experiment [7], in [8], in [11] and in experiment [10] was inactive.

Consider `COc1ccc(C=O)cc1`, for which the outcome in experiment [1], in experiment [2], in [3], in experiment [4], in experiment [5] and in experiment [6] was inactive. The molecule was classed as inactive in [7], in [8], in [11] and in experiment [9].

`O=P(O)(O)CN(CP(=O)(O)O)CP(=O)(O)O`: the call in [1], in experiment [2], in experiment [3], in [4], in experiment [5] and in [6] was inactive. The outcome in experiment [7], in experiment [11], in [12] and in experiment [10] was inactive.

As for `ClCc1cccnc1`, the molecule was classed as inactive in [1], in experiment [3], in experiment [4], in experiment [7], in experiment [11] and in experiment [10]. For the same molecule, the AC50 was 60.8 µM (active) in [2], 27.9 µM (active) in experiment [5], 50.9 µM (active) in [6] and 51.8 µM (active) in experiment [9].

As to `Cc1ccccc1C(=O)Nc1cccc(OC(C)C)c1`, the outcome in [1], in [2], in experiment [3], in [4], in [6] and in experiment [7] was inactive. In addition, in [11], the result was inactive. Besides, the figures for the AC50 in experiment [5], in [9] and in [10] were 57.3 µM (active), 27.9 µM (active) and 2.62 µM (active), respectively.

Regarding `OCC(O)CCl` (stereo not given), the molecule was called inactive in experiment [1], in experiment [2], in experiment [3], in experiment [4], in [5] and in experiment [6]. Moreover, the molecule was classed as inactive in [7], in experiment [11], in experiment [9] and in experiment [10].

Take `CC(C)c1cccc(C(C)C)c1O`: the molecule was classed as inactive in [1], in experiment [2], in experiment [3], in experiment [4], in [5] and in experiment [6]. Further, the molecule was classed as inactive in experiment [7], in experiment [11], in experiment [13], in experiment [12] and in experiment [9]. Moreover, the AC50 in [10] was 4.74 µM (active).

With `CC(C)(OO)c1ccccc1`, the outcome in [1], in experiment [3], in [4], in experiment [5], in [6] and in [7] was inactive. The result in experiment [14], in experiment [15], in experiment [16], in experiment [8], in experiment [11] and in experiment [17] was inactive. For the same molecule, the call in experiment [9] was inactive.

As for `CCCCC(CC)CO[N+](=O)[O-]` (stereo not given), the molecule was classed as inactive in experiment [1], in [3], in [6], in experiment [7], in experiment [15] and in [16]. For the same molecule, the outcome in experiment [11] and in experiment [10] was inactive. For the same molecule, the AC50 was 167 µM (active) in experiment [5], 28.6 µM (active) in experiment [14], 30.4 µM (active) in experiment [18] and 30.8 µM (active) in experiment [17].

As for `CC1CN1P(=O)(N1CC1C)N1CC1C` (stereo not given), the outcome in [1], in experiment [3], in [4], in [5], in experiment [6] and in [8] was inactive. In addition, the result in experiment [9] and in experiment [10] was inactive.

These data come from PubChem BioAssay (EPA / NIEHS).
